Bioassay records (PubChem)
KCNQ2 pot – potentiators of rat KCNQ2 potassium channel; O88943; CHO-K1 KCNQ2, FluxOR thallium flux fluorescence; stronger effect = higher value; B-score at 10 µM; actives 0.54% (n = 310,000);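 active means fluorescence ratio B-score at least 3 SD of library B-scores, with initial fluorescence B-score within 3 of them, cut at about 5.3 in these data; same plate scores as AID 2156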;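 further: B-score of peak minus minimum over baseline fluorescence ratio after K+ and Tl+ stimulus; positive B-score means potentiation of KCNQ2 with more thallium influx and brighter signal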
Target sequence (O88943 whole entry, looked up): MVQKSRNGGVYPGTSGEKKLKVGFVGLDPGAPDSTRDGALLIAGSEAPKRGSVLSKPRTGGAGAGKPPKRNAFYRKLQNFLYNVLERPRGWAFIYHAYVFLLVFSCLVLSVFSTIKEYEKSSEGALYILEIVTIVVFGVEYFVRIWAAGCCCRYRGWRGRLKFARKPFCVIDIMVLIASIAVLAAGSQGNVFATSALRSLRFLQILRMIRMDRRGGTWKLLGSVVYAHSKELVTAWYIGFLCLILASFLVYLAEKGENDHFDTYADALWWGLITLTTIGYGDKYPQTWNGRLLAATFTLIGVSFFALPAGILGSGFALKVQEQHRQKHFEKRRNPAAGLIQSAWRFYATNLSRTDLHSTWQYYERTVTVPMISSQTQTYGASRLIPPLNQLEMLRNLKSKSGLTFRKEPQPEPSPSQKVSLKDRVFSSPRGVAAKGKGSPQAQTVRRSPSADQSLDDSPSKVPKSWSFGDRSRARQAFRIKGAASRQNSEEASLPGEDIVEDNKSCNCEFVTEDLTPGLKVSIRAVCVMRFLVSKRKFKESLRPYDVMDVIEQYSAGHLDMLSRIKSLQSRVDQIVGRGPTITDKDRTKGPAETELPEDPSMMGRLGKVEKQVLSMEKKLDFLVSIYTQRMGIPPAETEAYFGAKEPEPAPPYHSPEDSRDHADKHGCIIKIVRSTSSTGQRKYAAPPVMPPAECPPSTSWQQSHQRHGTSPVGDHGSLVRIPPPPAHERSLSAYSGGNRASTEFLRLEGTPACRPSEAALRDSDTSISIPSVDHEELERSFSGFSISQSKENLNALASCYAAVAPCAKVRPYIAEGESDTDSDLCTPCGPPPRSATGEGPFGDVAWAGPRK
KCNQ2 block – blocks the rat KCNQ2 potassium channel; O88943; CHO-K1 KCNQ2, FluxOR thallium flux, 20 min; stronger effect = lower value; B-score at 10 µM; actives 1.1% (n = 310,000);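 active means fluorescence ratio B-score at most minus 3 library SDs, with starting brightness B-score within 2 library SDs, cut at about -5.5 in these data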
Kir21 confirm – confirmation of mouse Kir2.1 potassium channel inhibitors; shares compounds with KCNQ2 pot; actives 41% (n = 2,300); Kir2.1-expressing cells, FluxOR thallium flux fluorescence; stronger effect = lower value; Tl flux remaining, % of negative control (stronger effect = lower value), % at 10 µM;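 active means Primary-screen hit whose thallium flux fell at least 3 control SD below untreated wells in both duplicates, with normal baseline fluorescence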
HEK293 ctr – parental HEK293 activity in Kir2.1 inhibitor counter-screen; shares compounds with KCNQ2 pot; parental HEK293 cells, FluxOR thallium flux fluorescence; 0% = unstimulated blank wells; FluxOR signal as % of negative control (100 = no effect), % at 10 µM; actives 19% (n = 2,300); AID 2105;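 active means dye signal at least 3 control SD above or below untreated wells in both duplicates, raw fluorescence within 3, either direction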;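 further: percent is based on the flux ratio of peak minus minimum fluorescence over baseline F0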
CHO-K1 ctr – parental CHO-K1 activity in KCNQ2 potentiator counter-screen. actives 43% (n = 1,200). activity increase over 3SD of controls, % at 10 µM. shares compounds with KCNQ2 pot. parental CHO-K1 cells, FluxOR thallium flux fluorescence; zero = vehicle mean+3SD, 100% = vehicle-minus-blank window;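 active means signal rise of at least 3 SD above the untreated control mean, in both duplicate wells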;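 further: counter screen of KCNQ2 potentiator hits so any rise reflects channel-independent effects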
KCNQ1 sel pot – tests whether KCNQ2 potentiators also act on human KCNQ1. shares compounds with KCNQ2 pot. CHO KCNQ1 stable, FluxOR thallium flux fluorescence; beyond 3SD, as % of vehicle-control signal. activation over 3SD threshold, % at 10 µM. actives 28% (n = 1,200). AID 2283;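 active means fluorescence ratio rise of at least 3 SD of vehicle wells above their mean, in both replicate wells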
KCNQ2 pot conf – confirmation of rat KCNQ2 potassium channel potentiators | shares compounds with KCNQ2 pot | CHO-KCNQ2 cells, FluxOR thallium flux fluorescence | potentiation, less the hit threshold, % at 10 µM | actives 68% (n = 1,200);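 active means fluorescence ratio rising 3 SD or more over the vehicle control mean in both replicates, plus primary screen hit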;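 further: peak minus minimum thallium fluorescence divided by baseline after K/Tl stimulus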
Kir2-1 sel – tests whether KCNQ2 potentiators also affect mouse Kir2.1 | AID 2345 | activity over 3SD threshold, % at 10 µM | HEK293 Kir2.1, FluxOR thallium flux fluorescence | shares compounds with KCNQ2 pot | actives 2% (n = 1,200);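 active means fluorescence ratio rise of at least 3 SD above the vehicle-control mean, seen in both replicates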
KCNQ2 W236L MoA – KCNQ2 potentiators acting on retigabine-insensitive rat KCNQ2 W236L mutant; shares compounds with KCNQ2 pot; CHO KCNQ2-W236L, automated patch clamp current; current increase over 3SD of negative controls (%), stronger effect = higher value, % at 25 µM; actives 10% (n = 940);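 active means current increase at least 3 SD of the untreated controls above them in both duplicate recordings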
Numbers stand for hits; n = inactive; x = no result given. This is a sample that favours compounds with a hit; in the whole collection about 1.6% have one here.

SMILES	KCNQ2 pot	KCNQ2 block	Kir21 confirm	HEK293 ctr	others
CCN(C(=O)COc1ncnc2ccc(Br)cc12)C1CCS(=O)(=O)C1 (configuration not stated)	n	n	x	x
O=C(NNC1=C(C(=O)C(F)(F)F)CCC1)c1ccc(Cl)cc1	7.8	n	n	n	CHO-K1 ctr=18;KCNQ1 sel pot=n;KCNQ2 pot conf=4.8;Kir2-1 sel=n;KCNQ2 W236L MoA=n
CCCOc1ccccc1OCC(=O)Nc1ccc(S(=O)(=O)N2CCCC2)cc1	n	n	x	x
Cc1nnc(SC/C=C/c2ccccc2)n(N)c1=O	n	n	x	x
O=C(O)c1ccc(NC2=C(Cl)C(=O)c3ccccc3C2=O)cc1	n	-10	n	n
O=S(=O)(c1ccccc1)N1CCC(=NO)CC1	n	n	x	x
OCC1CCCN(C(=S)Nc2ccc(Oc3ccccc3)cc2)C1 (configuration not stated)	x	n	x	x
Cc1ccc(S(=O)(=O)NCCNC(=O)c2nonc2N)cc1	n	n	x	x
O=C(NNC1=C(C(=O)C(F)(F)F)CCC1)c1cccc(Cl)c1	n	n	x	x
Cc1ccc(NC(=O)N(Cc2cccnc2)Cc2ccco2)cc1C	x	n	x	x
O=C1CC(c2ccccc2)CC(O)=C1C=NCc1ccccc1Cl (configuration not stated)	x	n	x	x
COc1ccc(-c2csc(NC(=S)NC(=O)c3cccs3)n2)cc1Br	7.07	n	n	70.0%	CHO-K1 ctr=n;KCNQ1 sel pot=n;KCNQ2 pot conf=n;Kir2-1 sel=n
Cc1ccccc1Nc1nc(N)nc(COC(=O)CCS(=O)(=O)c2ccccc2)n1	n	n	x	x
COc1cccc(CNC(=O)CCC2CCCN(C(=O)c3ccoc3)C2)c1 (configuration not stated)	n	n	x	x
Cc1ccc(OCC(O)Cn2c(=N)n(Cc3ccccc3)c3ccccc32)cc1 (configuration not stated)	x	n	37.5%	n
NC(=O)CSc1nccn1Cc1ccccc1	n	n	x	x
CCc1c(C)sc(NC(NC(C)=O)(C(=O)OC)C(F)(F)F)c1C#N (configuration not stated)	x	n	x	x
CCOc1ccc(C(=O)NC(=S)N(Cc2ccccc2)Cc2ccccc2)cc1	19.9	n	n	176.0%	CHO-K1 ctr=n;KCNQ1 sel pot=n;KCNQ2 pot conf=0.5;Kir2-1 sel=n;KCNQ2 W236L MoA=n
CC(=O)CSc1nnc(CN2C(=O)CSc3ccc(C(F)(F)F)cc32)n1C	x	n	x	x
O=C(Nc1c2c(nn1-c1ccccc1)CS(=O)(=O)C2)c1ccccc1C(F)(F)F	n	n	x	x
COc1ccc(CCN(C)C(=O)C2CCN(Cc3cccc(OC)c3OC)CC2)cc1OC	n	n	x	x
Cc1cc(O)c(C(C[N+](=O)[O-])c2ccc(Cl)cc2)c(=O)o1 (configuration not stated)	x	n	x	x
COc1ccc(F)cc1S(=O)(=O)N1CC(C)CC(C)C1 (configuration not stated)	x	n	44%	n
CC(/C=C1\SC(=S)N(NS(=O)(=O)c2ccccc2)C1=O)=C\c1ccccc1	12.2	n	n	259.5%	CHO-K1 ctr=0.8;KCNQ1 sel pot=63.0;KCNQ2 pot conf=56.4;Kir2-1 sel=n;KCNQ2 W236L MoA=n
O=C(CNS(=O)(=O)c1ccc(Cl)cc1)OCC(=O)N1CCCc2ccccc21	x	n	x	x
SMILES	KCNQ2 pot	KCNQ2 block	Kir21 confirm	HEK293 ctr	others
COC(=O)CN1C(=O)Nc2ccc(Br)cc2C1c1ccccc1 (configuration not stated)	6.7	n	n	n	CHO-K1 ctr=n;KCNQ1 sel pot=n;KCNQ2 pot conf=52;Kir2-1 sel=n;KCNQ2 W236L MoA=n
C=CCn1c(SCC(=O)N2CCOCC2)nc2sc3c(c2c1=O)CCCC3	n	n	x	x
COC(=O)c1c(NC(=O)CSc2nnc(Cn3nnc4ccccc43)n2C)sc(C)c1C	n	n	x	x
COc1ccc(N2CCN(C(=O)c3oc4ccccc4c3NC(=O)Cc3ccc(OC)c(OC)c3)CC2)cc1	x	n	x	x
O=C(COc1ccc(S(=O)(=O)Nc2ccc(Cl)cc2)cc1)N1CCOCC1	x	n	x	x
CC(C)(C)c1ccc(OCC(=O)NNC(=S)NC(=O)c2ccco2)c(Br)c1	x	n	x	x
CCSc1nnc(NC(=O)CC(C)C)s1	n	n	n	n
O=C(CN1CCCCC1)NNc1nc(-c2ccccc2)c2cc(Br)ccc2n1	11	n	n	n	CHO-K1 ctr=75;KCNQ1 sel pot=n;KCNQ2 pot conf=71;Kir2-1 sel=n;KCNQ2 W236L MoA=n
Cc1cc(Br)ccc1OCC(=O)NNC(=O)Cc1ccccc1	n	n	x	x
CCCCn1c(-c2ccccc2)cnc1SCC(=O)NCCc1ccc(OC)c(OC)c1	x	n	56%	n
OC1(c2ccc(Br)cc2)CCN(Cc2cccc(Br)c2)CC1	x	n	20.5%	n
CC(C)(C)c1ccccc1OCCCCCn1ccnc1	n	-6.1	39%	n
Oc1ccc(N=Nc2ccc(Br)cc2)c(O)c1	n	n	x	x
CCC(C#CCN1CCOCC1)(CC)OCCC#N	n	n	x	x
CCn1c(CSc2nc3ccccc3s2)nnc1SCC(=O)c1ccc2c(c1)OCCO2	n	n	x	x
CCCCn1c(SCC(=O)NC2CCCC2)nnc1-c1ccco1	x	n	x	x
O=C(CSc1nc(N2CCCCC2)nc(N2CCCCC2)n1)c1ccccc1	32	n	n	n	CHO-K1 ctr=n;KCNQ1 sel pot=38;KCNQ2 pot conf=20;Kir2-1 sel=n;KCNQ2 W236L MoA=n
COc1ccc(-c2oc3ccccc3c2C(=O)OCc2ccc(O)cc2)cc1	x	n	x	x
Nc1nc2ccccc2n1CCOc1ccc(Br)cc1	x	n	20.5%	129.5%
CC12CCC(C(=O)Nc3ccc(Cl)cc3)([C@H](Br)C1=O)C2(C)C (some centres not stated)	x	n	x	x
Cc1cc(S(=O)(=O)Nc2ccc3ccccc3c2)c(C)s1	n	n	x	x
COc1cc(Br)c(/C=C/c2ccc3cccc(O)c3n2)cc1OC	n	n	x	x
Cc1cc(C(F)F)n2ncc(C(=O)N3CCc4ccccc4C3)c2n1	n	n	x	x
COC(=O)c1ccccc1NC(=O)c1cn(-c2ccc(C)c(C)c2)c(=O)c2ccccc12	x	n	x	x
O=C(NC1CC1)C1=C[C@H](c2csc3ccccc23)C[C@H](OCc2ccc(CO)cc2)O1	x	n	x	x
COc1ccc2nc(SCC(=O)Nc3ccc(S(=O)(=O)N4CCCC4)cc3)c(C#N)cc2c1	n	n	x	x
OCc1cc(C(O)CNCCCCCCOCCCCc2ccccc2)ccc1O (configuration not stated)	n	n	31.5%	n
Cc1ccc(S(=O)(=O)Nc2cccc3cccnc23)cc1	x	n	x	x
